Source: publication PMC7862700, “An all-to-all approach to the identification of sequence-specific readers for epigenetic DNA modifications on cytosine”

Legend:
Test in all cases: DAPPL (digital affinity profiling via proximity ligation, sequencing); 10 mM Tris-HCl pH 7.5, 50 mM NaCl, 1 mM DTT, 4% glycerol, room temperature, 30 min; GST-TFs on glutathione beads, 16-mer random dsDNA library, 0.1% formaldehyde crosslink after washing; high values mean tight binding
FEV = biological target: T1, FEV (Homo sapiens, UniProt Q99581 1-238); conditions: protein: recombinant; tags: N-terminal GST; dsDNA, one strand shown
T1 sequence: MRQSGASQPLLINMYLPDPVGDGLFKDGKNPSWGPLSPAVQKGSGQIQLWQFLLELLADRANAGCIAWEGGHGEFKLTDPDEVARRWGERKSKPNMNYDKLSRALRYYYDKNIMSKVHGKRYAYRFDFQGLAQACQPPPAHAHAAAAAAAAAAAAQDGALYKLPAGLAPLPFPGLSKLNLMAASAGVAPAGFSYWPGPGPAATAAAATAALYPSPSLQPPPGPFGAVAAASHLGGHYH
Outline: (§1)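 Binding signal is each hexamer's read frequency for a factor divided by its frequency in the tag-only sample. The factors were GST-fused human transcription factors from yeast, captured on glutathione beads, DNA-barcoded and pooled with that sample. Pools were incubated with 200 nmole of a random double-stranded 16-mer DNA library in Tris/NaCl/DTT/glycerol buffer at room temperature for 30 min, then washed, crosslinked with 0.1% formaldehyde, proximity-ligated with BsaI/T4 ligase (1 h, 37 °C), PCR-amplified and sequenced on an Illumina NextSeq500.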

ETV5 = ETV5 (Homo sapiens, UniProt P41161 1-510); conditions: protein: recombinant; tags: N-terminal GST; dsDNA, one strand shown
ETV5, sequence (P41161 whole entry): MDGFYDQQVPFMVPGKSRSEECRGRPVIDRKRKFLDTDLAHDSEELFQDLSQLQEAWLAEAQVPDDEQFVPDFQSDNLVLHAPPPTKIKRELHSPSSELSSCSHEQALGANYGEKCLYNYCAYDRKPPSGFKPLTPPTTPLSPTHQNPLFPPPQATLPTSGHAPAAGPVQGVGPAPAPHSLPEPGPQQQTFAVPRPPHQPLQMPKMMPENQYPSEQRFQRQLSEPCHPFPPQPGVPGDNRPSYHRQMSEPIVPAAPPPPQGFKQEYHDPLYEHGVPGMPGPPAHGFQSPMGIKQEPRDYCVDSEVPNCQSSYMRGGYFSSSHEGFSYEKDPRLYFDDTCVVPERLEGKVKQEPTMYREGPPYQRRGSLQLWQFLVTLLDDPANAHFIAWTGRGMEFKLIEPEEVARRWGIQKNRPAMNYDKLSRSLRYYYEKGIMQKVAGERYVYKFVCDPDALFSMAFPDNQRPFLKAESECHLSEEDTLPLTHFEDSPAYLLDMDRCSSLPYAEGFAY
Outline: as §1

HSF1 = HSF1 (Homo sapiens, UniProt Q00613 1-529); conditions: protein: recombinant; tags: N-terminal GST; chain copies: 3; dsDNA, one strand shown
HSF1, sequence (Q00613 whole entry): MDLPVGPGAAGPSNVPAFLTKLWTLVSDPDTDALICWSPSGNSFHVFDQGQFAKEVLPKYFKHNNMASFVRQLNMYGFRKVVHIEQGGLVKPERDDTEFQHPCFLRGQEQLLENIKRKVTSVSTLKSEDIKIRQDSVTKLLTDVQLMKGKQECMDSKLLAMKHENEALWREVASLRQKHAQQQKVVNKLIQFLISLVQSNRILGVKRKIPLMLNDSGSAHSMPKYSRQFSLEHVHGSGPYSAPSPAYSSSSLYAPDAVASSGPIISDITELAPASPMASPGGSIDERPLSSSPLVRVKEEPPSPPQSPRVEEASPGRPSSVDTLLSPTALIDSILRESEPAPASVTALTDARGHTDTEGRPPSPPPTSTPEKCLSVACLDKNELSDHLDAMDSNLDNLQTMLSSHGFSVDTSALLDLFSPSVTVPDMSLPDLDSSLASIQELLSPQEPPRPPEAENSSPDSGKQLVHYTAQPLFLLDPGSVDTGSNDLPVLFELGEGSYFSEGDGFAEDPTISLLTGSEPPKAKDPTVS
Outline: as §1

SPIC = biological target: T2, SPIC (Homo sapiens, UniProt Q8N5J4 1-248); conditions: protein: recombinant; tags: N-terminal GST; dsDNA, one strand shown
T2 sequence: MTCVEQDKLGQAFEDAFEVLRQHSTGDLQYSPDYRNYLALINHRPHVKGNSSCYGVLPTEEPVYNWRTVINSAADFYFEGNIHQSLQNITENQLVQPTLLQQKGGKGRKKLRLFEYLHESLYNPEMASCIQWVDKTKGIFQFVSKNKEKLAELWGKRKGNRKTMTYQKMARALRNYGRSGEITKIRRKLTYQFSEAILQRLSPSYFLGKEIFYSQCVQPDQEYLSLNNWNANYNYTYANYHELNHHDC
Outline: as §1

ELF4 = ELF4 (Homo sapiens, UniProt Q99607 1-663); conditions: protein: recombinant; tags: N-terminal GST; dsDNA, one strand shown
ELF4, sequence (Q99607 whole entry): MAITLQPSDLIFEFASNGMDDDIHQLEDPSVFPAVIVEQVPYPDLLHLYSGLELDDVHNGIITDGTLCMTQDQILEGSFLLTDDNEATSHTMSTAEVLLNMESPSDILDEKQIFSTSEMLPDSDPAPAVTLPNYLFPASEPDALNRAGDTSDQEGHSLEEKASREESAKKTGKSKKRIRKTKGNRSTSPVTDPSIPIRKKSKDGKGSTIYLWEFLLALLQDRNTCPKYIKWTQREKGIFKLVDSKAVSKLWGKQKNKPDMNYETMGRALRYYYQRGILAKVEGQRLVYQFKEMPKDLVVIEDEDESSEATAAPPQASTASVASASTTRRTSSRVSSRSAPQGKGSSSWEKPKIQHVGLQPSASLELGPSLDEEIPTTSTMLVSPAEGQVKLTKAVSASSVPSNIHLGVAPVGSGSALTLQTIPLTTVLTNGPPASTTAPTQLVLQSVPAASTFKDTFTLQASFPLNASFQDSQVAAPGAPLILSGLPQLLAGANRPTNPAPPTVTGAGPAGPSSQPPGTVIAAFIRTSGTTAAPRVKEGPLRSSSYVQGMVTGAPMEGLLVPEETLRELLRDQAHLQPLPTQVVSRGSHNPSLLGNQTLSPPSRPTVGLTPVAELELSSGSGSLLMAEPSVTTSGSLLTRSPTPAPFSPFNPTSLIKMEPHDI
Outline: as §1

ELK4 = biological target: T3, ELK4 (Homo sapiens, UniProt P28324-2 1-405); conditions: protein: recombinant; tags: N-terminal GST; dsDNA, one strand shown
T3 sequence: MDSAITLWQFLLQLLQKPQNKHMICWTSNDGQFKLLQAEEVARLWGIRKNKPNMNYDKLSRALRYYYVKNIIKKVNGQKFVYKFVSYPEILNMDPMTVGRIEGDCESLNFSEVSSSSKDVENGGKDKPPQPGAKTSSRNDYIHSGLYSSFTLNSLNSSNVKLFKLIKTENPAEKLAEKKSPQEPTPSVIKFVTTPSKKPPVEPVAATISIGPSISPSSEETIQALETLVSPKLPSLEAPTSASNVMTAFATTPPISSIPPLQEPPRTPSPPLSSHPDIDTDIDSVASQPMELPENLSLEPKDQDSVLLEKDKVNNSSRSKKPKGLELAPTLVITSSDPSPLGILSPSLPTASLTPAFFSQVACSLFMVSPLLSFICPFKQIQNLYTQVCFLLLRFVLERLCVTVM
Outline: as §1

ETV2 = biological target: T4, ETV2 (Homo sapiens, UniProt O00321 1-342); conditions: protein: recombinant; tags: N-terminal GST; dsDNA, one strand shown
T4 sequence: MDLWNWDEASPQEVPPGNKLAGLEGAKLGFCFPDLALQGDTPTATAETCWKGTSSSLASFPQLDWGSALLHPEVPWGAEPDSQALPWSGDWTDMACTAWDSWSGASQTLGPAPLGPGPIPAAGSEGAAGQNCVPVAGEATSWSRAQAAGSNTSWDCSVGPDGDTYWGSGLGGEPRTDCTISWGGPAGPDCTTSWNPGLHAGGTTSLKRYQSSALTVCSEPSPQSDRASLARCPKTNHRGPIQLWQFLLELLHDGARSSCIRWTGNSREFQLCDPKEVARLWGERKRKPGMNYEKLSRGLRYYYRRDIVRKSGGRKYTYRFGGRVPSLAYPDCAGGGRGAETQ
Outline: as §1

ELF3 = biological target: T5, ELF3 (Homo sapiens, UniProt P78545 1-371); conditions: protein: recombinant; tags: N-terminal GST; dsDNA, one strand shown
T5 sequence: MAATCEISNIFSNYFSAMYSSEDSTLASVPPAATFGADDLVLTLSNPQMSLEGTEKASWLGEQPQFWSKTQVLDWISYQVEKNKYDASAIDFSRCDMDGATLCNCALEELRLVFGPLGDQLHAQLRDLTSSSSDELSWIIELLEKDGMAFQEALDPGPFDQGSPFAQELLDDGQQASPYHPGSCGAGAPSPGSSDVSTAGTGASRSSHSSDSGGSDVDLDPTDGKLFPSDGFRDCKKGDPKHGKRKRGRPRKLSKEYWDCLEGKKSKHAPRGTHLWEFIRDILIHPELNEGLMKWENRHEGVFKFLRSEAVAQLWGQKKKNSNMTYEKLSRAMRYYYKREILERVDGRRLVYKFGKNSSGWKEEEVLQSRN
Outline: as §1

CRX = CRX (Homo sapiens, UniProt O43186 1-299); conditions: protein: recombinant; tags: N-terminal GST; dsDNA, one strand shown
CRX, sequence (O43186 whole entry): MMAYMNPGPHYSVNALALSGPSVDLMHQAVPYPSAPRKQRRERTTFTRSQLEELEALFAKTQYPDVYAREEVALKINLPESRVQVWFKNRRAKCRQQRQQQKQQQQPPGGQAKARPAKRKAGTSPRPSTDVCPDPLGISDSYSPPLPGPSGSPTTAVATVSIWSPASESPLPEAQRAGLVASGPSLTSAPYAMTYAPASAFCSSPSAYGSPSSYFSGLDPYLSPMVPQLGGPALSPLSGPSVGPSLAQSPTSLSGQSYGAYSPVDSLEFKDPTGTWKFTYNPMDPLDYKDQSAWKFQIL
Outline: as §1

ETV1 = ETV1 (Homo sapiens, UniProt P50549 1-477); conditions: protein: recombinant; tags: N-terminal GST; dsDNA, one strand shown
ETV1, sequence (P50549 whole entry): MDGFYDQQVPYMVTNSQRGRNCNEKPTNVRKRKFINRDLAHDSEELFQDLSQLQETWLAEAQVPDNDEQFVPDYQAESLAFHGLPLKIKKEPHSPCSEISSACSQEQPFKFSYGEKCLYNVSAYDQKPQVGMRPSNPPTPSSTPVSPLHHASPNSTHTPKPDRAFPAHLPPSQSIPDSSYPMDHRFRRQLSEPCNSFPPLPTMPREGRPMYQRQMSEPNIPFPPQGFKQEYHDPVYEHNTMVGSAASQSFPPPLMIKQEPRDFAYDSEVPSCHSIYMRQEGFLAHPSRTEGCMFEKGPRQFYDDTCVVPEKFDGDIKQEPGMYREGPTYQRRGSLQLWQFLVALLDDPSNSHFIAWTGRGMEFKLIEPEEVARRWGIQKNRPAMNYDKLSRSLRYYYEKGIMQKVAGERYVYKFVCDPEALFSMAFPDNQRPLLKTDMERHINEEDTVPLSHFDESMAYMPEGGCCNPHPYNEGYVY
Outline: as §1

ERF = biological target: T6, ERF (Homo sapiens, UniProt P50548 1-548); conditions: protein: recombinant; tags: N-terminal GST; dsDNA, one strand shown
T6 sequence: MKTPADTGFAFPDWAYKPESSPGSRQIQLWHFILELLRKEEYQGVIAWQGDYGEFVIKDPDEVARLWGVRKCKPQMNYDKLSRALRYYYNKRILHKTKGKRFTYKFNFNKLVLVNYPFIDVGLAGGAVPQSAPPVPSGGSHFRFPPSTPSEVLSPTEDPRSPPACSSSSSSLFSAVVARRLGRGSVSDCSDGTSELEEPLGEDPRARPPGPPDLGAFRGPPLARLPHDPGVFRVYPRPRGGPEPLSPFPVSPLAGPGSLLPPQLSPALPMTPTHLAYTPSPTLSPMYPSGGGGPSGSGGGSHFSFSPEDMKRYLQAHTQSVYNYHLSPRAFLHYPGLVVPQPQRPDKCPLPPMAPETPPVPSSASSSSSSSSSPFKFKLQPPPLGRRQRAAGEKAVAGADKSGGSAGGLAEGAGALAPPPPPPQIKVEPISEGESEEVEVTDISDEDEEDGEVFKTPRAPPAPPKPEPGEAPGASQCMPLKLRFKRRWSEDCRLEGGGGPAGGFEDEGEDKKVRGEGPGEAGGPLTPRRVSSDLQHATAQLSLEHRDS
Outline: as §1

ETV3L = biological target: T7, ETV3L (Homo sapiens, UniProt Q6ZN32 1-361); conditions: protein: recombinant; tags: N-terminal GST; dsDNA, one strand shown
T7 sequence: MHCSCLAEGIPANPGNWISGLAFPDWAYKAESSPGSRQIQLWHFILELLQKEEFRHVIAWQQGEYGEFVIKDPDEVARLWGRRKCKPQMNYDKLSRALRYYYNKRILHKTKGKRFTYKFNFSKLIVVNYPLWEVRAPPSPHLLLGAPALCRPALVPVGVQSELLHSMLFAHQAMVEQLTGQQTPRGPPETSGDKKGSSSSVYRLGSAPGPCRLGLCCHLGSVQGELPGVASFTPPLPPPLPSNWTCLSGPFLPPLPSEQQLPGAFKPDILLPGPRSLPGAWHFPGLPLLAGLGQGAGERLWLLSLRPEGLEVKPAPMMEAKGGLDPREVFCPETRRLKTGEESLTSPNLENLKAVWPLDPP
Outline: as §1

ETS2 = biological target: T8, ETS2 (Homo sapiens, UniProt P15036 1-469); conditions: protein: recombinant; tags: N-terminal GST; dsDNA, one strand shown
T8 sequence: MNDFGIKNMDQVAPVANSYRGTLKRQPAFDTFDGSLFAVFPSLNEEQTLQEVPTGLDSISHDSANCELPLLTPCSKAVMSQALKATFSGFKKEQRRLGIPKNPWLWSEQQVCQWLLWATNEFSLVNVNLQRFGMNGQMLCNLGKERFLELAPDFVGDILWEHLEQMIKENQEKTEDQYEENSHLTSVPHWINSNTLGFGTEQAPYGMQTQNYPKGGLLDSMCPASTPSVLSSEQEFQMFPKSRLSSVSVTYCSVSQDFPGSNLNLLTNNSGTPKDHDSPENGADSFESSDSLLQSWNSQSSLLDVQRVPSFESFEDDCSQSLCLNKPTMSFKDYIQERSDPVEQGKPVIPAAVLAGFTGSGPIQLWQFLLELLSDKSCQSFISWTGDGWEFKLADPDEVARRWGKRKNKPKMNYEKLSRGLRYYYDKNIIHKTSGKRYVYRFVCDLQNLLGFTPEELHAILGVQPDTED
Outline: as §1

SPDEF = biological target: T9, SPDEF (Homo sapiens, UniProt O95238 1-335); conditions: protein: recombinant; tags: N-terminal GST; dsDNA, one strand shown
T9 sequence: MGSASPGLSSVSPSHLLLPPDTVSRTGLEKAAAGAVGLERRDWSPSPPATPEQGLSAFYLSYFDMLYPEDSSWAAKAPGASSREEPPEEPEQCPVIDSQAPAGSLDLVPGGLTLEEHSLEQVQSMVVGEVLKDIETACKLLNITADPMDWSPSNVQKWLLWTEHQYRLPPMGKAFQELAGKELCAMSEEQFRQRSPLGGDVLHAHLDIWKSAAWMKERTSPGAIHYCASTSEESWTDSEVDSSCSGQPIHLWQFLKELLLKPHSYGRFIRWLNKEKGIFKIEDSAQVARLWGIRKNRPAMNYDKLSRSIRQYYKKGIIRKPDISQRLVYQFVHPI
Outline: as §1

ETV7 = biological target: T10, ETV7 (Homo sapiens, UniProt Q9Y603 1-341); conditions: protein: recombinant; tags: N-terminal GST; dsDNA, one strand shown
T10 sequence: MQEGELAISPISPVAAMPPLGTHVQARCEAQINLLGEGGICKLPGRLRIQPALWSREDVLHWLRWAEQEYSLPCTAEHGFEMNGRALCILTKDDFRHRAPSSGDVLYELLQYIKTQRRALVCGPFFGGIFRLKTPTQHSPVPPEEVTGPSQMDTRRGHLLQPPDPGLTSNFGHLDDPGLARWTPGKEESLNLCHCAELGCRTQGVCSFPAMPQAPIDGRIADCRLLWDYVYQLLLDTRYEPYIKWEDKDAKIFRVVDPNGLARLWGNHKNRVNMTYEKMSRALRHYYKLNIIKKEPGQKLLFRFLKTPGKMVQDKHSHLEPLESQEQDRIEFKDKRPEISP
Outline: as §1

ELF5 = biological target: T11, ELF5 (Homo sapiens, UniProt Q9UKW6-2 1-255); conditions: protein: recombinant; tags: N-terminal GST; dsDNA, one strand shown
T11 sequence: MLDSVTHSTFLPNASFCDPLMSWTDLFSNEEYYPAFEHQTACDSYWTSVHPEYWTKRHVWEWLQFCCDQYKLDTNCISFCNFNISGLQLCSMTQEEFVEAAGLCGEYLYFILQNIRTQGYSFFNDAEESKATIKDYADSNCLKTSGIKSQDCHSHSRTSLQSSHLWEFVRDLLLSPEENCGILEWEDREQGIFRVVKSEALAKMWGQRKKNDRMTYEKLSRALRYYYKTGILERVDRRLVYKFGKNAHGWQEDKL
Outline: as §1

ETV3 = biological target: T12, ETV3 (Homo sapiens, UniProt P41162-2 1-143); conditions: protein: recombinant; tags: N-terminal GST; dsDNA, one strand shown
T12 sequence: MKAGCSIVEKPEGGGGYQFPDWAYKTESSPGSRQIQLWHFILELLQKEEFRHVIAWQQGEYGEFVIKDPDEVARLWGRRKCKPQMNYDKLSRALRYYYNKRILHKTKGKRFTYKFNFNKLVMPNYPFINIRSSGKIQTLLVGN
Outline: as §1

ETV6 = ETV6 (Homo sapiens, UniProt P41212 1-452); conditions: protein: recombinant; tags: N-terminal GST; dsDNA, one strand shown
ETV6, sequence (P41212 whole entry): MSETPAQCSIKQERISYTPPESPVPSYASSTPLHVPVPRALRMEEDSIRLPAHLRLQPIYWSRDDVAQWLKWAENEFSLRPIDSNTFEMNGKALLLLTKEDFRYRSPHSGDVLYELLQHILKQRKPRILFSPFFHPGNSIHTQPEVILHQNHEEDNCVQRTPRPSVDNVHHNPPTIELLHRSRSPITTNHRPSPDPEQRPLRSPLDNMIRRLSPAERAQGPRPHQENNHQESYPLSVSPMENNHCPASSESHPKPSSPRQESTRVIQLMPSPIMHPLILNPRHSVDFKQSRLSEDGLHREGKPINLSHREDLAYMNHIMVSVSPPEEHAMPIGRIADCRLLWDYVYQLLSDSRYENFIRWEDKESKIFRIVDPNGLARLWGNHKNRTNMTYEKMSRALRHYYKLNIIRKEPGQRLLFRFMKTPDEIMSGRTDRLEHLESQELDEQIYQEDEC
Outline: as §1

Sequence: CTTCAC
- binding signal (FEV): 1.34 fold enrichment (6-mer frequency, TF over GST control)
- binding signal (ETV5): 1.37 fold enrichment (6-mer frequency, TF over GST control)
- binding signal (HSF1): 1.18 fold enrichment (6-mer frequency, TF over GST control)
- binding signal (SPIC): 1.57 fold enrichment (6-mer frequency, TF over GST control)
- binding signal (ELF4): 1.33 fold enrichment (6-mer frequency, TF over GST control)
- binding signal (ELK4): 1.45 fold enrichment (6-mer frequency, TF over GST control)
- binding signal (ETV2): 1.43 fold enrichment (6-mer frequency, TF over GST control)
- binding signal (ELF3): 1.54 fold enrichment (6-mer frequency, TF over GST control)
- binding signal (CRX): 1.17 fold enrichment (6-mer frequency, TF over GST control)
- binding signal (ETV1): 1.37 fold enrichment (6-mer frequency, TF over GST control)
- binding signal (ERF): 1.44 fold enrichment (6-mer frequency, TF over GST control)
- binding signal (ETV3L): 1.44 fold enrichment (6-mer frequency, TF over GST control)
- binding signal (ETS2): 1.36 fold enrichment (6-mer frequency, TF over GST control)
- binding signal (SPDEF): 1.4 fold enrichment (6-mer frequency, TF over GST control)
- binding signal (ETV7): 1.45 fold enrichment (6-mer frequency, TF over GST control)
- binding signal (ELF5): 1.38 fold enrichment (6-mer frequency, TF over GST control)
- binding signal (ETV3): 1.45 fold enrichment (6-mer frequency, TF over GST control)
- binding signal (ETV6): 1.43 fold enrichment (6-mer frequency, TF over GST control)
